# PubChem BioAssay AID504467 (National Center for Advancing Translational Sciences (NCATS), 2011)
# The campaign covered roughly 330,000 compounds. About 7,700 (2.3%) were called active. Inconclusive results (about 26%) are left out. Calls come from the whole dose curve; as a rule, active = well fitted inhibition curve with a large enough effect; inconclusive = small, poorly fitted or top-dose-only effect, or effect the other way; inactive = flat fitted curve, though single readings scatter. Many of the other results were omitted from the sample, so actives are more common in it than they were.
# Experiment: qHTS screen for small molecules that inhibit ELG1-dependent DNA repair in human embryonic kidney (HEK293T) cells expressing luciferase-tagged ELG1; note: nearly all actives have a fitted effect of over 55% in size
# Conditions: HEK293T ELG1-luciferase reporter, luminescence, 16 h, DNA damage induced by 5-fluorouridine; series mostly up to 46.1 µM; activity change, negative = inhibition: at the top concentration
# Text: NIH Molecular Libraries Probe Production Network [MLPCN] NIH Chemical Genomics Center [NCGC] MLPCN Grant: 1 R03 MH092164-01 Assay Provider: Kyungjae Myung, NHGRI, NIH Keywords: MLPCN, qHTS, NCGC, genotoxicity, cancer Assay Overview: Cancer cells divide rapidly compared to normal cells in the body. During cell division, cancer cells need to duplicate their genome by DNA replication. The failure of genome duplication leads to cancer cells' death. Therefore, inhibitors of DNA replication could specifically kill cancer cells. Based on this concept, many chemotherapeutic agents were developed and have been used to treat cancer patients. However, there are a limited number of agents available in the clinical setting, and some of those that do exist have low efficacy and severe side effects. Therefore, if we can find the compounds that effectively block DNA replication either by directly damaging DNA or by inhibiting other cellular mechanisms, the options for cancer treatment will be broadened. With this in mind, we developed a quantitative high-throughput ELG1-luciferase reporter gene assay. Small molecules that specifically block ELG1 function in response to DNA damage can be identified by monitoring the suppression of luciferase activity. Since ELG1 defines a pathway for repairing DNA damage, agents blocking ELG1 function can be used to sensitize cancer cells to chemotherapeutic agents whose mechanism of action involves the induction of DNA damage.
# Assay Protocol Summary: For genotoxicity screening, 2,000 cells in 4 uL/well were dispensed into white, solid-bottom 1536-well plates using a solenoid-based dispenser. Following transfer of 1 uL 5-Fluorouridine and 23 nL compound or DMSO vehicle by a pin tool, the plates were incubated 16 hr at 37 °C and 5% CO2. 5 ul ONE-Glo (Promega) was then added to each plate and following a 30 min incubation at room temperature, luciferase activity was quantified on a ViewLux CCD-based plate reader.
# % is set by controls: 0 for no effect and ±100 for the full control effect; potency is the fitted concentration of half-maximal effect.
Structure (SMILES),Potency,"activity change, negative = inhibition"
COc1ccccc1C(=O)NCCC(=O)NCC(c1ccco1)N1CCCCC1 (centres undefined),–,10.2% (inactive)
COc1cc(OC)cc(-c2nnc(SCC(=O)Nc3ccc(C(=O)O)cc3)s2)c1,–,-2.89% (inactive)
Cc1cccn2c(CNCC(C)Oc3cccnc3)c(C(=O)N3CCOCC3)nc12 (centres undefined),–,17.3% (inactive)
COC(=O)c1cc(NC(=O)c2ccco2)ccc1N1CCOCC1,–,27.5% (inactive)
CCOC(=O)c1cnc2[nH]c3ccccc3n2c1=O,–,4.07% (inactive)
CCOC(=O)N1CCN(C(=O)c2ccc(S(=O)(=O)Nc3cccc(C(F)(F)F)c3)cc2)CC1,–,-25.5% (inactive)
CC(/C=C/c1ccccc1)=N\NC(=O)C1CC1(C)c1ccccc1 (centres undefined),23.1 µM (active),–
COc1ccc(CN(C)C(=O)c2cc(-c3ccc(C)cc3C)nc3ccccc23)c(OC)c1OC,8.2 µM (active),–
Cc1noc(C)c1C(=O)NCC1COc2ccccc2O1 (centres undefined),–,0.0743% (inactive)
Clc1ccc(C[n+]2cc(-c3ccccc3)n3c2CCC3)cc1,2.91 µM (active),–
COc1ccc(CC(=O)Nc2cc(S(=O)(=O)N3CCCCC3)ccc2N2CCN(C)CC2)cc1,–,-4.62% (inactive)
Cc1sc2ncn(CC(=O)NCCCC(=O)N(C)Cc3ccccc3)c(=O)c2c1C,–,-3.5% (inactive)
COc1ccc(NC(=O)C2=NNC(=O)CC2)cc1S(=O)(=O)N1CCCCC1,–,0.964% (inactive)
COc1ccccc1C(=O)Nc1ccc(OCc2nnc3c4ccccc4c(C)nn23)cc1,20.6 µM (active),–
COc1ccc(C2(C)ON(c3ccccc3C(F)(F)F)C2=O)cc1 (centres undefined),–,-20.7% (inactive)
CCN1CCN(C2CCCCC2NS(=O)(=O)c2ccc(Cl)cc2)CC1 (centres undefined),–,10.8% (inactive)
CCc1ccc2nc(N(CCCN(C)C)C(=O)c3ccc4c(c3)OCCO4)sc2c1,–,9.22% (inactive)
CCCCn1c(N)c(N(CC(C)C)C(=O)c2ccc(-n3c(C)ccc3C)cc2)c(=O)[nH]c1=O,–,-1.16% (inactive)
C#CCOCCOCCOCCNc1nc(N2CCN(C(=O)[C@H](CO)n3cc([C@@H](N)C(C)C)nn3)CC2)nc(N2CCN(C(=O)[C@H](CCC(=O)O)n3cc([C@@H](N)[C@H](C)CC)nn3)CC2)n1,–,3.33% (inactive)
COc1ccc(CNc2ncnc3ccccc23)cc1,2.59 µM (active),–
CN(CC1CCCO1)S(=O)(=O)c1ccc(C(=O)Nc2ccc([N+](=O)[O-])cc2)cc1 (centres undefined),1.83 µM (active),–
CS(=O)(=O)c1ccc(Cl)c(NC(=O)COC(=O)c2cccc(S(=O)(=O)N3CCCC3)c2)c1,–,-2.83% (inactive)
Cn1c(CNC(=O)c2ccco2)nnc1SCC(=O)N1CCN(c2ccccc2)CC1,–,-13.3% (inactive)
COc1ccc(OCCNC(=O)c2cc(C3CC3)nc3c2cnn3C(C)C)cc1,–,-4.73% (inactive)
CN(CCc1ccccc1)C(=O)c1cccc(NC(=O)Cc2ccc([N+](=O)[O-])cc2)c1,13 µM (active),–

Structure (SMILES),Potency,"activity change, negative = inhibition"
CCOC(CNC(=O)C1CCN(S(=O)(=O)c2ccc3nc4c(c(C(=O)O)c3c2)CC(C)CC4)CC1)OCC (centres undefined),–,5.78% (inactive)
O=C(CSc1nc2[nH]ncc2c(=O)n1-c1ccccc1)N1CCCc2ccccc21,–,1.87% (inactive)
CC(C)n1ncc2c(C(=O)NCc3ccccc3CN(C)C)cc(C3CC3)nc21,–,-11.2% (inactive)
Cc1cc(F)ccc1NC(=S)NCCc1ccccc1,–,1.45% (inactive)
C=CC[C@@H](CC(=O)NCCO)C(=O)N[C@H](C)COC(=O)[C@@H](CC=C)CC(=O)OC(C)(C)C,–,9.21% (inactive)
CCOc1ccc(C(=O)Nc2ccc(S(=O)(=O)Nc3cc(C)on3)cc2)cc1,–,8.23% (inactive)
Cc1ccc(S(=O)(=O)N(Cc2ccccc2)c2ccccn2)cc1[N+](=O)[O-],–,3.26% (inactive)
CCN(C[C@H]1N[C@@](Cc2ccccc2)(C(=O)OC)[C@H]2C(=O)N(Cc3ccccc3)C(=O)[C@@H]12)C(=O)c1ccc(C)cc1,–,0.138% (inactive)
O=C(CSc1nc2ccccc2s1)Nc1ccc(C(=O)O)cc1,–,6.52% (inactive)
COc1ccc(-c2cc(C(F)(F)F)nc(SCC(=O)Nc3ccc4c(c3)OCO4)n2)cc1OC,–,-18.9% (inactive)
COc1ccccc1NC(=O)C1=C(C)NC(=O)NC1c1ccc(C)s1 (centres undefined),–,4.16% (inactive)
Cc1ccccc1N1CCN(C2CCCN(C(=O)c3cn4c(C)cccc4n3)C2)CC1 (centres undefined),16.4 µM (active),–
COC(=O)c1cc(NC(=O)c2cc(C(C)(C)C)nn2Cc2cccc(C)c2)ccc1N1CCOCC1,16.4 µM (active),–
Cc1cccc(N2CCC(NCc3c(C(=O)N4CCCCC4)nc4c(C)cccn34)CC2)c1,25.9 µM (active),–
COc1ccc(CC(=O)NC2CCSc3ccccc32)cc1OC (centres undefined),–,-1.91% (inactive)
Cc1cc(NCc2cccnc2)no1,–,-0.988% (inactive)
O=C(CN1C(=O)NC2(CCCCCC2)C1=O)Nc1ccc([N+](=O)[O-])cc1,–,15.8% (inactive)
Clc1cccc(-c2nc3nc4ccccc4nc3n2Cc2ccco2)c1,–,-13.2% (inactive)
CC1CN(C(=O)c2ccc([N+](=O)[O-])s2)CC(C)O1 (centres undefined),–,0.0014% (inactive)
CCOc1ccc(N(CC(=O)Nc2cccc(OC)c2)S(C)(=O)=O)cc1,–,15.1% (inactive)
CCOc1ccc(N(CC)S(=O)(=O)c2cccc3nsnc23)cc1,–,-15.1% (inactive)
Cc1cc(-n2nc(C)cc2C)n2nc(C)c(-c3ccccc3)c2n1,–,-15.9% (inactive)
Cc1ccccc1CN1CCC(C(=O)Nc2ccc(Oc3cccnc3)cc2)CC1,–,-15% (inactive)
CCc1ccc(N(CC)c2ncnc3nc[nH]c23)cc1,4.11 µM (active),–
